In all, about 5,900 compounds went through this assay and about 120 (2%) were called active. Cut-off read from the data, not from the text of the source: active = percent response mostly above about 71% (no sharp cut-off); inactive = mostly below about 38%. A selection follows.
Tested on: MEKK2 (MAP3K2) mutant PB1 domain binding MEK5, human
Assay: mutant MEKK2 PB1-MEK5 binding signal retest – biochemical, single concentration, multiplex bead flow cytometry, confirmation (AID 1893);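 note: higher means compound restores mutant binding toward wildtype level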
Conditions: Alexa488-MEK5 binding to MEKK2 mutant, at 10 µM, stronger effect = higher value

Percent response, active:
CCN1CCN(CCNC(=O)c2ccc(/C=C3/Sc4ccccc4N(Cc4cccc(C)c4)C3=O)cc2)CC1 79%

Percent response, inactive:
COc1cc(NC(=S)NCc2ccco2)c(OC)cc1Cl 3%
CC1(C)Cc2cccc(OCC(=O)N3CCN(c4ccc([N+](=O)[O-])cc4)CC3)c2O1 1%
CN(C)CCCN(C(=O)COc1ccccc1)c1nc2c(Cl)cccc2s1 18%
CN(CC(=O)Nc1cccc(F)c1)CC(=O)Nc1cccc([N+](=O)[O-])c1 -3%
O=C(Nc1cccnc1)c1cc(Cl)ccc1Cl 3%
COc1ccc(SC[C@H](Cc2ccccc2)N2CCN(CCc3ccccc3)CCC2=O)cc1 16%
O=C(O)CC(Cc1ccccc1)C(=O)Nc1ccc([N+](=O)[O-])cc1 (configuration not stated) -3%
COc1cccc(OC)c1C(=O)Nc1ccc(Cc2ccncc2)cc1 -2%
CC1CCN(C2=NC(=O)/C(=C/c3cn[nH]c3-c3ccccc3)S2)CC1 -9%
Cn1c(C(=O)NCCCN2CCCCC2)cc2sccc21 10%
C[N+](C)(C)CCNC(=O)c1c(O)c2c([nH]c1=O)CCCC2 -3%
CSCC[C@H](NC(=O)CCCn1nnc2ccccc2c1=O)C(=O)O 1%
CCOC(=O)c1sc2nc(C)nc(SCC(N)=O)c2c1C 5%
O=C(COC(=O)CNC(=O)c1ccco1)Nc1ccc(F)cc1 1%
CC(C)C(=O)N1c2ccccc2NC2=C(C(=O)CCC2)C1c1ccc(N(C)C)cc1 (configuration not stated) 10%
O=C(CSc1ccc(-c2ccc(F)cc2)nn1)Nc1ccc2c(c1)OCCO2 4%
CCN(CC)CCC(c1ccc2c(c1)OCO2)c1c(OC)cc(OC)c2c(-c3ccccc3)cc(=O)oc12 (configuration not stated) 28%
Cc1cccc(CN2CCC(CNC(=O)Nc3ccc(F)c(Cl)c3)CC2)c1 8%
COC(=O)c1c(NC(=O)COc2ccc(Cl)cc2Cl)sc2c1CC(C)(C)NC2(C)C 36%
COc1cccc(/C(C)=N/Nc2ncc(Cl)cc2Cl)c1 -3%
Cc1ccc(NC(=S)N(CCCN2CCCC2)Cc2cccn2Cc2ccc(Cl)cc2)cc1 13%
CCOC(=O)CN(C)S(=O)(=O)c1ccc(-c2cc(C(=O)OC)sc2C(F)(F)F)cc1 -3%
O=C(c1ccc(Br)o1)N(c1ccccn1)C1CCCCC1 3%
CC(C)CC(=O)NC(=S)Nc1cc(C(=O)O)ccc1Cl -1%
CCc1ccc2nc(Nc3ncc(C(C)=O)c(C)n3)nc(C)c2c1 0%
CC1CN(C(=O)c2ccccc2NS(=O)(=O)c2cccc([N+](=O)[O-])c2)CC(C)O1 (configuration not stated) 0%
C/C(=N\NC(=O)CNC(=O)C(c1ccccc1)c1ccccc1)c1ccc(C)cc1 7%
Cc1cnc(NC(=O)Cn2cnc3c2c(=O)n(C)c(=O)n3C)s1 -16%
CCOC(=O)N1CCN(CC(=O)n2c(C)c(C)c3ccccc32)CC1 -3%
COc1cc(C)nc(N2CCCC(C(=O)NCC(C)C)C2)n1 (configuration not stated) -2%
O=C(NCCN1CCOCC1)[C@H](Cc1ccccc1)N1C(=O)c2ccccc2C1=O 2%
CC(C)c1ccc(C(=O)NCCCc2ccccc2)cc1 -5%
CCc1nnc(NC(=O)c2sc3nc(C)cc(COC)c3c2N)s1 7%
CC(C)(C)NC(=O)c1cccc(NC(=O)Cc2ccc(Br)cc2)c1 1%
CC(C)CC(=O)NC(=S)NCc1ccccc1 -3%
COc1cc(-c2nnc(Cn3cc(C(F)(F)F)ccc3=O)o2)cc(OC)c1OC 1%
O=C(CN1C(=O)c2cccnc2Oc2ccc(Cl)cc21)Nc1ccc(F)cc1 1%
Clc1ccc(-c2nnc(SCc3nc4ccccc4s3)o2)cc1 -4%
COc1ccccc1CC(=O)Nc1ccc([N+](=O)[O-])cc1OC 0%
COc1cc(-c2nc(-c3ccncc3)no2)cc(OC)c1OC 6%
O=C(CCCO)N/N=C/c1cc(Br)ccc1O -1%
Cc1cccc(OCCNC(=O)CSc2ccc(C(F)(F)F)cc2[N+](=O)[O-])c1 2%
CC(C)CC(=O)N1CCN(Cc2ccccc2Br)CC1 3%
CCCCN1C(=O)/C(=C(/C#N)C(N)=O)c2ccccc21 -2%
O=C(NCCC1=CCCCC1)c1ccc(Cl)c([N+](=O)[O-])c1 5%
COCCN1C=C2C(=O)C(C)(OC(=O)C3CCCC3)C(=O)C=C2C=C1c1ccsc1 (configuration not stated) -2%
O=C(NCCCN1CCCCCC1)c1ccc(N2CCCC2=O)cc1 38%
COc1cccc(NC(=S)NCCCN2CCOCC2)c1 6%
O=C(NCCCN1CCCCCC1)C1CC(=O)N(C2CCCC2)C1 (configuration not stated) -29%
CCOC(=O)c1cc2occc2n1CC(=O)N1CCN(C(=O)c2ccco2)CC1 -10%
C=CCN1C=C2C(=O)C(C)(OC(=O)CCc3ccccc3)C(=O)C=C2C=C1c1ccc(C#N)cc1 (configuration not stated) -1%

From PubChem BioAssay AID1893 (NMMLSC, 2009)
